Active and inactive are the calls of the source.
Legend:
[1] = optical density shifts of acrAB sulA E. coli – strain DRC41, OD650, 48 h, E. coli filamentation inducer project, primary screen (AID 1152); conditions: higher = more signal, called active from +8 up or from −8 down;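 also: E. coli MC1000 strain DRC41 lacking acrAB efflux pump and sulA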
[2] = probe aLefty1 binding on compound microarray – biochemical, small-molecule microarray, 635/667 nm fluorescence, primary screen (AID 1153); conditions: higher = more signal;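 also: score merges spot fluorescence with signal-to-noise ratio from the scanned slide images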
[3] = plasmodial surface anion channel blockers, osmotic lysis – cell-based, P. falciparum Indochina, OD700, 1 h, primary screen (AID 1154); conditions: P. falciparum Indochina infected RBC osmotic lysis, higher = more signal, called active from +8 up or from −8 down
[4] = plasmodial surface anion channel blockers, osmotic lysis – cell-based, P. falciparum Indochina, OD700, 2 h, primary screen (AID 1155);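 also: lysis reports solute entry through the parasite surface anion channel PSAC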; conditions: P. falciparum Indochina infected erythrocytes, higher = more signal, called active from +8 up or from −8 down
[5] = changes in parasitized red cell lysis, either direction – P. falciparum Indochina, OD700, 3 h, PSAC antagonist project, primary screen (AID 1156); conditions: P. falciparum-infected erythrocytes, osmotic lysis, higher = more signal, called active from +8 up or from −8 down
[6] = plasmodial surface anion channel blockers, osmotic lysis – cell-based, P. falciparum Indochina, OD700, 18 h, primary screen (AID 1157); conditions: P. falciparum Indochina infected erythrocytes, osmotic lysis OD700, 18 h; higher = more signal, called active from +8 up or from −8 down
[7] = S6 kinase pathway phospho-S6 level changes – cell-based, A549, cytoblot, luminescence, serum-stimulated, primary screen (AID 1158); conditions: 5 h, higher = more signal;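 also: serum-stimulated A549 lung adenocarcinoma cells; signal is phosphorylated S6 detected by cytoblot immunostaining with HRP secondary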
[8] = target: NADPH oxidase 2 (Homo sapiens) (UniProt P04839); experiment: compounds shifting NOX2 Amplex Red fluorescence – cell-based, HEK293-NOX2, PMA-stimulated, NOX inhibitor project, primary screen (AID 1159); conditions: 45 min, higher = more signal, called active from +8 up or from −8 down; also: test concentration not given here
Chain of NADPH oxidase 2 (Homo sapiens) (P04839 whole entry, looked up): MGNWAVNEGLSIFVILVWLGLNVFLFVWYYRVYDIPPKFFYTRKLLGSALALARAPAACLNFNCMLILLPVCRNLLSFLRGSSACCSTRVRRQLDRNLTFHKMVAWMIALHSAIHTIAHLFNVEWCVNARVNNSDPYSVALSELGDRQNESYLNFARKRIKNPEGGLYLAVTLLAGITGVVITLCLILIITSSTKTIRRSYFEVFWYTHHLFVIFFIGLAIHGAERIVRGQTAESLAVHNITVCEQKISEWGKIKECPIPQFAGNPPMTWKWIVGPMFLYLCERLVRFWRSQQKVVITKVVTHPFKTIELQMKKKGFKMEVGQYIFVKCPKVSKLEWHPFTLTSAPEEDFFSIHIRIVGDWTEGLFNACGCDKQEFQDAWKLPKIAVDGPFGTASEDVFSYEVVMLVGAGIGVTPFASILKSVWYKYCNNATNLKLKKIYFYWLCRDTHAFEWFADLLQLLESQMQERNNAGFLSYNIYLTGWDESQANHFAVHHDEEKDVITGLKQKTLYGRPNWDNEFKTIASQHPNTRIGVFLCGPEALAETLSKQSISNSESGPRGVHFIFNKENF

[9] = target: NADPH oxidase 4 (Homo sapiens) (UniProt Q9NPH5); experiment: compounds shifting NOX4 Amplex Red fluorescence – cell-based, HEK293-NOX4, tetracycline-induced, NOX inhibitor project, primary screen (AID 1160); conditions: HEK293-NOX4, Amplex Red H2O2 fluorescence, 45 min; higher = more signal, called active from +8 up or from −8 down
Chain of NADPH oxidase 4 (Homo sapiens) (Q9NPH5 whole entry, looked up): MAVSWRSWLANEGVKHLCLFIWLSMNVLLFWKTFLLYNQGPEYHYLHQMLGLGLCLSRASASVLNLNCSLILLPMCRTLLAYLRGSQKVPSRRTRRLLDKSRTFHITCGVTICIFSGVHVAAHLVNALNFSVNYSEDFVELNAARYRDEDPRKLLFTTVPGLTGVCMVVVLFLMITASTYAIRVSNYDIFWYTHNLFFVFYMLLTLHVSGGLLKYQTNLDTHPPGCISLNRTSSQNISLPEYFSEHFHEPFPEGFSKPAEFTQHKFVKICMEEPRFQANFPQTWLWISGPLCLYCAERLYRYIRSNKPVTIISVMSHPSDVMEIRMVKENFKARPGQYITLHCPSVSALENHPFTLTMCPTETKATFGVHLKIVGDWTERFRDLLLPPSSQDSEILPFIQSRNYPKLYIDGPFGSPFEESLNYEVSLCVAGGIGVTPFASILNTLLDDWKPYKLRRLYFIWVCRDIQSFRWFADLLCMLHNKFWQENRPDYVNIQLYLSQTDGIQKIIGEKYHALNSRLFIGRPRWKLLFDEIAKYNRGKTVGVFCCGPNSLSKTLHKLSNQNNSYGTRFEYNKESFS

[10] = target: NADPH oxidase 5 (Homo sapiens) (UniProt Q96PH1); experiment: compounds shifting NOX5 Amplex Red fluorescence – cell-based, HEK293-NOX5, NOX inhibitor project, primary screen (AID 1161); conditions: HEK293-NOX5, ionomycin, 45 min, higher = more signal
Chain of NADPH oxidase 5 (Homo sapiens) (Q96PH1 whole entry, looked up): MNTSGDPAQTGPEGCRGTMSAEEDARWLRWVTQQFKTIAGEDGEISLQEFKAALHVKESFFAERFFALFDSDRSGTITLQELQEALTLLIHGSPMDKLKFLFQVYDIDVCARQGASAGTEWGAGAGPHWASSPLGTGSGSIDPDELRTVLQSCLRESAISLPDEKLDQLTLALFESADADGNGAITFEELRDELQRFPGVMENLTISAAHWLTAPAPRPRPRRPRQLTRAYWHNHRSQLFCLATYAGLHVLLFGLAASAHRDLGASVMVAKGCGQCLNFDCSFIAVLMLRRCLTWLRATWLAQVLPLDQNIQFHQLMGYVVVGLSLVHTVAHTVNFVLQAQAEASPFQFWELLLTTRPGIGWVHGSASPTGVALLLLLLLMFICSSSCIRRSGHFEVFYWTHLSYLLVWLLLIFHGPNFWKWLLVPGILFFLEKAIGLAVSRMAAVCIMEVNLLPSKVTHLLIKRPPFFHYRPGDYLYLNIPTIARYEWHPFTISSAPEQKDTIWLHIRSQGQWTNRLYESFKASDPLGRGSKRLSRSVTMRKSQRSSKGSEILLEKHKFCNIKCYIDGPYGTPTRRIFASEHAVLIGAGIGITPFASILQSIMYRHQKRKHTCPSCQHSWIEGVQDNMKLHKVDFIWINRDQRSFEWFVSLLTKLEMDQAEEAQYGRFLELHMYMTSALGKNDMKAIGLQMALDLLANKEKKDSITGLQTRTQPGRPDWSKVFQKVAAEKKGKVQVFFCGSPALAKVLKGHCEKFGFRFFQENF

[11] = compound effects on lung adenocarcinoma cell viability – A549, calcein-AM fluorescence, 48 h, basal, profiling panel (AID 1162); conditions: higher = more signal; also: test concentration not given here
[12] = compound effects on differentiated 3T3-L1 adipocyte viability – cell-based, 3T3-L1 adipocytes, calcein-AM fluorescence, 48 h, basal, profiling panel (AID 1163); conditions: 3T3-L1 adipocytes viability, higher = more signal; also: test concentration not given here
[13] = compound effects on hepatocellular carcinoma cell viability – HepG2, calcein-AM fluorescence, 48 h, basal, profiling panel (AID 1164); conditions: higher = more signal; also: test concentration not given here
[14] = compound effects on multiple myeloma cell viability – MM1S, calcein-AM fluorescence, 48 h, basal, profiling panel (AID 1165); conditions: higher = more signal; also: test concentration not given here
[15] = calcein-AM signal in unstimulated myeloma cells – cell-based, calcein-AM fluorescence, 48 h, PK04 Diversity Set, profiling panel (AID 1166); conditions: RPMI8226 myeloma viability, higher = more signal;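 also: cells grown under basal conditions without added stimulus; test concentration not given here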
[16] = JC-1 mitochondrial signal, unstimulated HepG2 cells – cell-based, JC-1 fluorescence, 24 h, 100 nL compound, profiling panel (AID 1167); conditions: HepG2 mitochondrial potential, higher = more signal; also: test concentration not given here
[17] = JC-1 mitochondrial signal, unstimulated adipocytes – cell-based, JC-1 fluorescence, 3T3-L1 adipocytes, 24 h, 100 nL compound, profiling panel (AID 1168); conditions: JC-1 mitochondrial fluorescence, higher = more signal, called active from +8 up or from −8 down; also: test concentration not given here
[18] = JC-1 mitochondrial signal, unstimulated myeloma cells – cell-based, JC-1 fluorescence, RPMI8226, 24 h, 100 nL compound, profiling panel (AID 1169); conditions: JC-1 mitochondrial potential fluorescence, higher = more signal; also: test concentration not given here
[19] = JC-1 mitochondrial signal, unstimulated MM1S myeloma – cell-based, JC-1 fluorescence, 24 h, 100 nL compound, profiling panel (AID 1170); conditions: MM1S mitochondrial potential, higher = more signal; also: test concentration not given here
[20] = resazurin metabolic signal in A549 cells – cell-based, resazurin fluorescence, 24 h, PK04 Diversity Set, profiling panel (AID 1171); conditions: A549 viability, higher = more signal, called active from +8 up or from −8 down; also: test concentration not given here

| SMILES | z-score [1] | composite z-score [2] | z-score [3] | z-score [4] | z-score [5] | z-score [6] | z-score [7] | z-score [8] | z-score [9] | z-score [10] | z-score [11] | z-score [12] | z-score [13] | z-score [14] | z-score [15] | z-score [16] | z-score [17] | z-score [18] | z-score [19] | z-score [20] |
| --- | --- | --- | --- | --- | --- | --- | --- | --- | --- | --- | --- | --- | --- | --- | --- | --- | --- | --- | --- | --- |
| O=C1O[C@@H](c2ccccc2)[C@@H](c2ccccc2)N2[C@@H](c3ccccc3OCCO)[C@]3(C(=O)Nc4ccccc43)[C@@H](C(=O)NC[C@H](O)c3ccccc3)[C@H]12 | -0.275 (inactive) | 0.0112 | 5.03 (inactive) | 2.2 (inactive) | -0.526 (inactive) | 1.87 (inactive) | -0.589 | 1.43 (inactive) | 0.303 (inactive) | 1.56 | -1.53 | 0.0155 | -3.94 | -3.32 | -4.54 | -1.64 | 0.305 (inactive) | -1.22 | -2.09 | -1.99 (inactive) |
| CN(C)CCCCNC(=O)[C@H]1C[C@H]2C(=O)N3CCC[C@H]3C(=O)N2[C@H]1c1ccc(O)cc1 | 1.67 (inactive) | -0.926 | 0.148 (inactive) | -1.79 (inactive) | 1.55 (inactive) | -2.18 (inactive) | 0.752 | -0.714 (inactive) | -0.561 (inactive) | -3.16 | -0.448 | 0.862 | -0.55 | 0.26 | 0.293 | -0.835 | -0.104 (inactive) | 0.613 | -0.927 | 0.228 (inactive) |
| C=C(COC)/C(=C/C[C@@H](OC(=O)c1ccncc1)c1ccc(CO)o1)c1cnc2ccccc2c1 | 0.149 (inactive) | 0.471 | 4.66 (inactive) | 1.24 (inactive) | 1 (inactive) | 0.234 (inactive) | -0.188 | -0.627 (inactive) | -1.24 (inactive) | -1.54 | -0.308 | 0.513 | -0.607 | -0.164 | 0.575 | -0.65 | 0.654 (inactive) | 0.0268 | -0.151 | 0.331 (inactive) |
| COc1c(C)cc(-c2cc3c(c(-c4ccccc4)n2)[Si](C(C)C)(C(C)C)OC3)cc1C | 0.118 (inactive) | -0.0287 | 1.54 (inactive) | 0.494 (inactive) | 0.392 (inactive) | 0.506 (inactive) | 0.768 | 0.956 (inactive) | 0.103 (inactive) | 0.829 | 0.33 | -0.182 | -0.43 | -1.51 | -0.515 | -0.759 | -0.00733 (inactive) | 0.00523 | 0.486 | 0.51 (inactive) |
| CN1C(=O)C2C(C1=O)C1C=C(c3ccc(CO)cc3)C2C(c2cccs2)N1Cc1cccc(OC(F)(F)F)c1 (stereo not given) | -0.652 (inactive) | 0.0999 | 17.4 (active) | 3.33 (inactive) | 1.81 (inactive) | 1.43 (inactive) | 0.624 | -2.71 (inactive) | -1.35 (inactive) | -2.6 | 0.567 | 1.25 | -0.617 | -0.314 | -2.96 | -1.71 | -1.12 (inactive) | -0.722 | -0.556 | -0.665 (inactive) |
| COC(=O)[C@@]1(Cc2ccc(F)cc2)[C@H]2c3cc(C(=O)N4CCCC4)n(CCc4c[nH]c5ccc(OC)cc45)c3C[C@H]2CN1C(=O)c1ccccc1 | -1.06 (inactive) | 1.97 | 4.03 (inactive) | -0.165 (inactive) | 0.217 (inactive) | -0.583 (inactive) | 1.03 | -3.07 (inactive) | 0.118 (inactive) | -2.39 | -2.28 | 0.787 | -0.906 | -2.13 | -4.1 | 1 | -1.33 (inactive) | -0.917 | -2 | -1.63 (inactive) |
| CCCc1cccc(=O)o1 | -0.228 (inactive) | 0.042 | 0.342 (inactive) | -0.831 (inactive) | -0.832 (inactive) | -1.23 (inactive) | 0.274 | 0.685 (inactive) | -0.173 (inactive) | 0.173 | -0.996 | 0.369 | -0.133 | 0.25 | -0.316 | -0.147 | 0.72 (inactive) | -0.417 | -0.773 | 0.366 (inactive) |
| CC(C)c1ccc(NN2C(C(O)c3ccco3)C=CC3C(=O)N(c4ccccc4)C(=O)C32)cc1 (stereo not given) | -0.302 (inactive) | 0.409 | 6.96 (inactive) | 1.93 (inactive) | 0.626 (inactive) | 1.29 (inactive) | -0.694 | -1.67 (inactive) | -1.95 (inactive) | -1.88 | 0.983 | -1.49 | 0.842 | -0.155 | -0.166 | -1.14 | -0.473 (inactive) | 0.473 | -0.921 | -0.635 (inactive) |

Source: PubChem BioAssay
